In PubChem BioAssay (Tox21):
Results filed as inconclusive are left out. Calls of active or inactive are those of the source. Calls follow the shape of the dose curve; as a rule, active = well fitted curve in the direction sought with a large enough effect in the repeat runs; inconclusive = weak or mixed curves; inactive = no such curve, though single readings can be large; an effect the other way counts as inactive or inconclusive.

How the values were obtained:
[1] = qHTS RealTime-Glo MT Cell Viability Assay in HepG2 cells - 24 hour (AID 1224867); also: nearly all actives have a fitted effect of over 50% in size
Procedure, shortened: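 HepG2 cells (600/well) were dispensed with RealTime-Glo reagents, incubated 5 h at 37 °C, then treated with compounds in DMSO for up to 40 h. Nonlytic NanoLuc luminescence reflecting viable cells was read at each stated time point.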

[2] = qHTS RealTime-Glo MT Cell Viability Assay in HEK293 cells - 32 hour (AID 1224868); also: top concentration of the series differs between compounds; nearly all actives have a fitted effect of over 50% in size
Procedure, shortened: (§1)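 HEK293 cells seeded with NanoLuc/prosubstrate reagent, rested 5 h at 37 C, then dosed and kept at 37 C up to 40 h. Nonlytic real-time luminescence from viable cells read at 0, 8, 16, 24, 32 and 40 h.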

[3] = A CellTox Green Cytotoxicity Assay to monitor cytotoxicity in HEK293 cells - 0 hour (AID 1224869); also: nearly all actives have a fitted effect of over 50% in size
Procedure, shortened: (§2)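 Cytotoxicity was tracked continuously in HEK293 cells by a DNA-binding dye excluded from viable cells. Compounds were transferred in DMSO 5 h after seeding; fluorescence was recorded at intervals up to 40 h.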

[4] = qHTS RealTime-Glo MT Cell Viability Assay in HepG2 cells - 40 hour (AID 1224870); also: nearly all actives have a fitted effect of over 50% in size
Procedure, shortened: (§3)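 HepG2 cells mixed with RealTime-Glo MT reagents (NanoLuc plus cell-permeant prosubstrate) were seeded at 600 cells/well, incubated 5 h at 37 C/5% CO2, then pinned with compounds in DMSO; nonlytic luminescence tracked viability during 40 h treatment.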

[5] = A CellTox Green Cytotoxicity Assay to monitor cytotoxicity in HEK293 cells - 40 hour (AID 1224871); also: nearly all actives have a fitted effect of over 45% in size
Procedure, shortened: as §2

[6] = qHTS RealTime-Glo MT Cell Viability Assay in HEK293 cells - 16 hour (AID 1224872)
Procedure, shortened: as §1

[7] = qHTS RealTime-Glo MT Cell Viability Assay in HepG2 cells - 8 hour (AID 1224873); also: nearly all actives have a fitted effect of over 55% in size
Procedure, shortened: as §3

[8] = qHTS RealTime-Glo MT Cell Viability Assay in HEK293 cells - 40 hour (AID 1224874); details: RealTime-Glo luminescence, hits give low values; also: nearly all actives have a fitted effect of over 50% in size
Procedure, shortened: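 Nonlytic bioluminescent viability monitoring. HEK293 at 600 cells/well with reagent; 5 h settle; compound transfer by pintool; plates held at 37 C and read at set time points.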

[9] = A CellTox Green Cytotoxicity Assay to monitor cytotoxicity in HEK293 cells - 24 hour (AID 1224875); also: series mostly up to about 77 µM; nearly all actives have a fitted effect of over 45% in size
Procedure, shortened: as §2

[10] = A CellTox Green Cytotoxicity Assay to monitor cytotoxicity in HepG2 cells - 16 hour (AID 1224876); also: nearly all actives have a fitted effect of over 45% in size
Procedure, shortened: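 Real-time, homogeneous cytotoxicity readout: dead-cell DNA staining by CellTox Green in HepG2 monolayers, fluorescence measured at timed intervals up to 40 h of continuous compound exposure.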
% is scaled to controls: 0 for no effect and ±100 for the full control effect.

COCc1nnc(-c2ccc[n+]([O-])c2)n1-c1c(Cl)c(Cl)cc2[nH]c(=O)c(=O)[nH]c12
inactive: outcome [1] | outcome [2] | outcome [3] | outcome [4] | Potency [5] | outcome [6] | outcome [7] | max response [8] -6.51% | Potency [9] | Potency [10]

CCOC(=O)CC
inactive: outcome [1] | outcome [2] | outcome [3] | outcome [4] | Potency [5] | outcome [6] | outcome [7] | max response [8] 19% | Potency [9] | Potency [10]

CCCCCCC(=O)c1ccccc1
inactive: outcome [1] | outcome [2] | outcome [3] | outcome [4] | Potency [5] | outcome [6] | outcome [7] | max response [8] -0.886% | Potency [9] | Potency [10]

C=CCCCCCCCCOC(C)=O
inactive: outcome [1] | outcome [2] | outcome [3] | outcome [4] | Potency [5] | outcome [6] | outcome [7] | max response [8] 0.238% | Potency [9] | Potency [10]

CNC(=O)c1c(I)c(NC(C)=O)c(I)c(C(=O)O)c1I
inactive: outcome [1] | outcome [2] | outcome [3] | outcome [4] | Potency [5] | outcome [6] | outcome [7] | max response [8] 3.75% | Potency [9] | Potency [10]

CCCC(=O)OC
inactive: outcome [1] | outcome [2] | outcome [3] | outcome [4] | Potency [5] | outcome [6] | outcome [7] | max response [8] -2.73% | Potency [9] | Potency [10]

CN(C)CCc1c[nH]c2ccc(CS(=O)(=O)N3CCCC3)cc12
inactive: outcome [1] | outcome [2] | outcome [3] | outcome [4] | Potency [5] | outcome [6] | outcome [7] | max response [8] 7.03% | Potency [9] | Potency [10]

CCCC[O][Al]([O]CCCC)[O]CCCC
inactive: outcome [1] | outcome [2] | outcome [3] | outcome [4] | Potency [5] | outcome [6] | outcome [7] | max response [8] 2.78% | Potency [9] | Potency [10]

O=C(O)Cc1c(Cl)ccc(Cl)c1Cl
inactive: outcome [1] | outcome [2] | outcome [3] | outcome [4] | Potency [5] | outcome [6] | outcome [7] | max response [8] 2.56% | Potency [9] | Potency [10]

CCO[Si](CC(C)C)(OCC)OCC
inactive: outcome [1] | outcome [2] | outcome [3] | outcome [4] | Potency [5] | outcome [6] | outcome [7] | max response [8] -8.56% | Potency [9]

CCN(CC)CC
inactive: outcome [1] | outcome [2] | outcome [3] | outcome [4] | Potency [5] | outcome [6] | outcome [7] | max response [8] -12.9% | Potency [9] | Potency [10]

CN(C)CCCN(C)C
inactive: activity change, negative = cytotoxicity [1] 0.293% [at 6.97 µM] | activity change, negative = cytotoxic [2] 0.277% [at 6.97 µM] | cytotoxicity [3] 0.262% [at 6.97 µM] | activity change, negative = cytotoxic [4] 1.14% [at 6.97 µM] | cytotoxicity increase [5] -1.24% [at 6.97 µM] | activity change, negative = cytotoxicity [6] -4.3% [at 6.97 µM] | viability change, negative = cytotoxic [7] 0.94% [at 6.97 µM] | max response [8] 0.838% | activity change [9] -1.21% [at 6.97 µM, hits give high values] | cytotoxicity increase [10] -15.4% [at 6.97 µM]

CC[C@@]1(c2ccccc2)NC(=O)N(C)C1=O
inactive: outcome [1] | outcome [2] | outcome [3] | outcome [4] | Potency [5] | outcome [6] | outcome [7] | max response [8] 14.4% | Potency [9] | Potency [10]

CCNC(=O)C(C)OC(=O)Nc1ccccc1 (stereo not drawn)
inactive: outcome [1] | outcome [2] | outcome [3] | outcome [4] | Potency [5] | outcome [6] | outcome [7] | max response [8] -1.79% | Potency [9] | Potency [10]

CCOC(=O)c1ccc(N(C)C)cc1
inactive: outcome [1] | outcome [2] | outcome [3] | outcome [4] | Potency [5] | outcome [6] | outcome [7] | max response [8] -8.74% | Potency [9] | Potency [10]

C=CCN1CCc2nc(N)sc2CC1
inactive: outcome [1] | outcome [2] | outcome [3] | outcome [4] | Potency [5] | outcome [6] | outcome [7] | max response [8] 7.02% | Potency [9] | Potency [10]

COC(=O)/C=C(\C)CCC=C(C)C
inactive: outcome [1] | outcome [2] | outcome [3] | outcome [4] | Potency [5] | outcome [6] | outcome [7] | max response [8] 9.52% | Potency [9] | Potency [10]

CO/N=C(\C(=O)O)c1csc(NC(=O)CCl)n1
inactive: outcome [1] | outcome [2] | outcome [3] | outcome [4] | Potency [5] | outcome [6] | outcome [7] | max response [8] 0.384% | Potency [9] | Potency [10]

CCCCN1C(=O)c2ccccc2C1=O
inactive: outcome [1] | outcome [2] | outcome [3] | outcome [4] | Potency [5] | outcome [6] | outcome [7] | max response [8] -3.23% | Potency [9]

CN(C)c1cc(NC(=O)CNC(C)(C)C)c(O)c2c1C[C@H]1C[C@H]3[C@H](N(C)C)C(=O)C(C(N)=O)=C(O)[C@@]3(O)C(=O)C1=C2O
inactive: outcome [1] | outcome [2] | outcome [3] | outcome [4] | Potency [5] | outcome [6] | outcome [7] | max response [8] 2.22% | Potency [9] | Potency [10]
